From PubChem BioAssay AID1671202 (University of Kansas High Throughput Screening Laboratory, 2021)
Out of some 190,000 compounds screened, about 6,900 (3.6%) were called active. Many of the other results were omitted from the sample, so actives are more common in it than they were. Unmarked numbers belong to inactive results. Rule as the data show it: active = inhibition above about 50%; inactive = the rest.

molecular target: Huntingtin (Homo sapiens) (UniProt P42858); experiment: mutant huntingtin-calmodulin interaction inhibitors – biochemical, AlphaScreen, primary screen (AID 1671202); conditions: AlphaScreen His-mHTT/GST-CaM binding, luminescence; at 15 µM, hits give high values;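 as to inhibition: 0% = both proteins with DMSO and 100% = one protein alone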
Sequence (P42858 whole entry, looked up, stated change not applied): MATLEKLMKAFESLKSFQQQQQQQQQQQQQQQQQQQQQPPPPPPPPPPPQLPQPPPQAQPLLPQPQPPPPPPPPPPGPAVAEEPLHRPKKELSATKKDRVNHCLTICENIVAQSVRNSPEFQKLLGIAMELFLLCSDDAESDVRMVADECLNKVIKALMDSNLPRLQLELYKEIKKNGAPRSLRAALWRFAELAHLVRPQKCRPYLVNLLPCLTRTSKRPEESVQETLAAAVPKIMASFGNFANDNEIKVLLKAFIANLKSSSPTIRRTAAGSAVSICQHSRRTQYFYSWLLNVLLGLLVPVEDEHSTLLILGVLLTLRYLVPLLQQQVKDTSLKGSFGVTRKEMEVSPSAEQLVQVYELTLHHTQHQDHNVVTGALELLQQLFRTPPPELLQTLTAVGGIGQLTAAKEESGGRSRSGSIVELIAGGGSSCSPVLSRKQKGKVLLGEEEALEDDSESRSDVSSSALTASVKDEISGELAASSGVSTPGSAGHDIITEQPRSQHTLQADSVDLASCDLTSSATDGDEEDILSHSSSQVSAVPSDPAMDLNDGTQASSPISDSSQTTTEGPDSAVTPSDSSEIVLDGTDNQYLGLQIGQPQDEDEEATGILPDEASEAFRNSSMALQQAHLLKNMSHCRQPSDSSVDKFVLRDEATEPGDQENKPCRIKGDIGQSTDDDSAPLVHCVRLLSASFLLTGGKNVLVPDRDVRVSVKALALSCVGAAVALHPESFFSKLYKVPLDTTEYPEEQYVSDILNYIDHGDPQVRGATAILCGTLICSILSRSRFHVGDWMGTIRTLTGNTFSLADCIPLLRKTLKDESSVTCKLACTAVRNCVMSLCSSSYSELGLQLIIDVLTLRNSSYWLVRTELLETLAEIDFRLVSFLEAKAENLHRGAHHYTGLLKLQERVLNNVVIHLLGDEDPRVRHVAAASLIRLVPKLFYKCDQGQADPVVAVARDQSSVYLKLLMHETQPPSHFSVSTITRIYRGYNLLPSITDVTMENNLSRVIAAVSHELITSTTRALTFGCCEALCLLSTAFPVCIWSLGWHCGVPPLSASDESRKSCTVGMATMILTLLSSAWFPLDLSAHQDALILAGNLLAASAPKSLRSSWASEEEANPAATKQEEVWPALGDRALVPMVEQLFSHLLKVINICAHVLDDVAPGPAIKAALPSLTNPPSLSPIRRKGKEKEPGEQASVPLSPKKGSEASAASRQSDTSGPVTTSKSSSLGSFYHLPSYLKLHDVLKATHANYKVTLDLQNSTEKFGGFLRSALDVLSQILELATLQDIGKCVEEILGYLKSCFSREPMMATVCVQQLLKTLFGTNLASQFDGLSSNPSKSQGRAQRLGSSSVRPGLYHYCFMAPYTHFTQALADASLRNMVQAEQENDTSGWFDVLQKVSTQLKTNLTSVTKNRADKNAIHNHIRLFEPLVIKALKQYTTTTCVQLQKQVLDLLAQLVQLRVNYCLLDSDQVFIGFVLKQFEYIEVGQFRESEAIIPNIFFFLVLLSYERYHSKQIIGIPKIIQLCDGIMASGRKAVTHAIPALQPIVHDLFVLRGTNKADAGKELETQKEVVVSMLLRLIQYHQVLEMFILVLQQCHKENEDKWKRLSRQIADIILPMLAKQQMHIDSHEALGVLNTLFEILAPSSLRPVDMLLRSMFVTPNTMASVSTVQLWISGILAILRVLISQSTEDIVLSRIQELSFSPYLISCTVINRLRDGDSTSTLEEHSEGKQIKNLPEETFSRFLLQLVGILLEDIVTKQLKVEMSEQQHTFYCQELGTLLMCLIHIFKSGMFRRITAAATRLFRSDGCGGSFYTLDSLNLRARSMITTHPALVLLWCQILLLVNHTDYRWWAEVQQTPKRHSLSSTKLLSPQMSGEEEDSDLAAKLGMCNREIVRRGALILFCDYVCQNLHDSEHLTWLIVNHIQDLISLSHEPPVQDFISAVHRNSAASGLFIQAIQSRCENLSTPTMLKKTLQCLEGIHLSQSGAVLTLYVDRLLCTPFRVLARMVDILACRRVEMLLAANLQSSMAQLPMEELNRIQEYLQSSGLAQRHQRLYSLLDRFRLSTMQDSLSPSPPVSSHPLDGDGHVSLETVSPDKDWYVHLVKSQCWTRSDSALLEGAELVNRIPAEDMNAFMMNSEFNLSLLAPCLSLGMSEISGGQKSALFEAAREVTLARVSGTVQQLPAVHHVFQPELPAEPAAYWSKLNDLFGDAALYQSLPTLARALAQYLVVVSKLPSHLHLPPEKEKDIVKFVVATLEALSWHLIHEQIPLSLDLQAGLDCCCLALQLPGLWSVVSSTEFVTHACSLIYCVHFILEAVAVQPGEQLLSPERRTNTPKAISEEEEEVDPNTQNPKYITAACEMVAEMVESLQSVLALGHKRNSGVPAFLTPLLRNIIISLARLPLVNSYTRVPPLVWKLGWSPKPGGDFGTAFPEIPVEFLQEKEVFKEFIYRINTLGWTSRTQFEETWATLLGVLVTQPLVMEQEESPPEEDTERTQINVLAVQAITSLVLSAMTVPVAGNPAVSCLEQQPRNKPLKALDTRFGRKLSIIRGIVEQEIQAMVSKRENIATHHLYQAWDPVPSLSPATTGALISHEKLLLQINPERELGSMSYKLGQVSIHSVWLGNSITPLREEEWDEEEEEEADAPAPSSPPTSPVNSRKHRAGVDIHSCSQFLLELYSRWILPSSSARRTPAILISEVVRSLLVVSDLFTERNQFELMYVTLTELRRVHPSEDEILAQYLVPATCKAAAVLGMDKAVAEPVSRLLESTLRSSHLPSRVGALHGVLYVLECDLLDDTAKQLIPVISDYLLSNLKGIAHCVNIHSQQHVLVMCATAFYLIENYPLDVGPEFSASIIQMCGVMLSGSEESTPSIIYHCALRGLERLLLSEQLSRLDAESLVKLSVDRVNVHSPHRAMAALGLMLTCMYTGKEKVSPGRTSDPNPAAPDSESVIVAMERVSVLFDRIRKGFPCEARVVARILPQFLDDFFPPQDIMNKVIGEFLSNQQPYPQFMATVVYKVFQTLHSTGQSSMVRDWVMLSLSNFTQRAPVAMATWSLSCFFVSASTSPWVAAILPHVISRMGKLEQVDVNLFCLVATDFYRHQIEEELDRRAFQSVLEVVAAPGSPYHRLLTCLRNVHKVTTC

SMILES	inhibition
Cc1cc2[nH]c(C(=O)Nc3ccccc3F)c(CN3CCOCC3)c2s1	23%
CC(Oc1ccccc1)C(=O)Nc1nc(-c2ccccc2)cs1 (configuration not stated)	-30%
CC1=C/C(=N\Oc2ccc3noc4c3c2C(=O)c2ccccc2-4)C(C(C)C)=CC1=O	active
O=C(c1ccco1)N1CCCC(c2nncn2-c2ccccc2)C1 (configuration not stated)	8.27%
c1ccc(CN=C2Nc3ccccc3NC23CCCNC3)cc1 (configuration not stated)	25.7%
COCOCCn1cc(CN2CCS(=O)(=O)N(Cc3ccc(-c4ccccc4)cc3)C(CC(C)C)C2=O)nn1 (configuration not stated)	60.8% (active)
O=C1OC(/C=C/c2cccc(Cl)c2Cl)=NC/1=C\c1cccc([N+](=O)[O-])c1	1%
CC(C)C(=O)Nc1c2c(nn1-c1ccc(Cl)cc1)CSC2	-5%
CN(C)c1ccc(C(O)(c2ccccc2)c2ccccc2)cc1	76% (active)
Cc1[nH]nc(-c2ccc(S(=O)(=O)N3CCC(N4CCCCC4)CC3)s2)c1C	7.48%
CCOC(=O)C1CCN(C(=O)C2CCc3sc(C(=O)N4CCCCC4)cc3C2)CC1 (configuration not stated)	4.24%
CC1=C(C#N)C(=O)NC(=O)/C1=C\c1ccc(-c2ccc(Cl)c(C(=O)O)c2)o1	13%
CCCCN1CC(C)(C)[C@H](CC(=O)Nc2ccc(Br)cc2)C1=O	-13.5%
Cc1nnc(NC(=O)CSc2nc(C(C)C)ccc2C#N)s1	-5%
COc1ccccc1Oc1ncnc2scc(-c3ccc(F)cc3)c12	-1%
CC(C)(C)C1=CC(=Nc2ccccc2N)C=C(C(C)(C)C)C1O (configuration not stated)	97% (active)
C=CCN(C(C)=O)c1nc(C)c(Cl)c(OC)n1	-2%
CC1=NN(c2ccc(Cl)cc2Cl)C(=O)/C1=C/c1ccc(Cl)cc1	27%
Cc1ccccc1NC(=O)NCc1ccsc1	-8.6%
CCOc1cccc(C(=O)Nc2ccc(-c3nc4ncccc4o3)cc2)c1	-4%
O=C(Nc1ccc([N+](=O)[O-])cc1Br)c1cncc(Br)c1	-1%
COc1ccc(C2CC(C(F)(F)F)n3ncc(C(=O)Nc4ccc(C)c(C)c4)c3N2)cc1OC (configuration not stated)	53% (active)
Cc1n[nH]c(=O)nc1N/N=C/c1cccs1	active
CCCNc1cc(N2CCCC(CCC(=O)N3CCN(CCC)CC3)C2)ncn1 (configuration not stated)	5.87%
O=C(Cc1cccnc1)N1CCCC(c2nc(-c3ccccc3)n[nH]2)C1 (configuration not stated)	-0.1%
Cc1nc(-c2ccc(N3CCN(C(=O)C4CCCO4)CC3)nc2)no1 (configuration not stated)	-5.6%
CC1CCC2(CC1)NC(=O)N(CC(=O)NCc1ccco1)C2=O (configuration not stated)	1.16%
